aSyn 5UTR act = Activators via SNCA 5'UTR binding, MLPCN. activity score, % (tested at 7.5 µM), hits read low. 300,000 tested, 7.1% active. AID 1814. alpha-synuclein 5'UTR reporter, activators screen; in the data active = activity score below about -60%
* hit, by the source's call. These entries were drawn from the full list.

Screening [O-]/[N+](=C\C=C\c1ccccc1)c1ccccc1 returned aSyn 5UTR act -182*.
Cn1cccc1C(=O)OCc1cc(Cl)cc2c1OCOC2 was read as aSyn 5UTR act -80*.
For CN(C)S(=O)(=O)c1ccc(N2C(=O)CC2(/C=C/c2ccccc2)C(=O)NC2CCCC2)cc1 (stereo not drawn) the results were aSyn 5UTR act 35.
For Cc1c(NC(=O)Nc2ccc3c(c2)OCO3)cccc1[N+](=O)[O-] the results were aSyn 5UTR act -96*.
`O=C(Nc1ccc(-c2noc(CCc3ccccc3)n2)cc1)c1cccnc1` gave aSyn 5UTR act -67*.
Brc1ccc(-c2csc(/N=C/N3CCOCC3)n2)cc1 was read as aSyn 5UTR act -90*.
Cc1ccc(/C=C2\Sc3ccccc3C2=O)s1 was read as aSyn 5UTR act -104*.
For COc1ccc(N/C=C\C(=O)c2ccc3c(c2)OCO3)cc1 the results were aSyn 5UTR act -264*.
`Cc1ccc(SCC(=O)NC(C)(C)C)cc1` gave aSyn 5UTR act -66*.
`Fc1ccc(-c2cnc(-c3cccs3)o2)cc1` gave aSyn 5UTR act -148*.
For Clc1ccc(-c2nnc(-c3cccnc3)o2)cc1 the results were aSyn 5UTR act -139*.
`CCCn1nnc(NC(=O)c2ccc3ccccc3c2)n1` gave aSyn 5UTR act -185*.
`CCOc1ccc(-c2cc(CCCC(=O)Nc3cccc(OC)c3)no2)cc1` gave aSyn 5UTR act 68.
`CCOc1ccc(-c2cn(-c3cccc(SC)c3)c(=O)[nH]2)cc1` gave aSyn 5UTR act -72*.
CN(C)S(=O)(=O)Oc1ccc(C(=O)Nc2cccc(Cl)c2)cc1 was read as aSyn 5UTR act -244*.
`COCCNC(=O)c1sc2nc(-c3ccccc3)cn2c1C` gave aSyn 5UTR act -77*.
For Cc1ccc(OCC(=O)N/N=C/c2cn(Cc3ccccc3)c3ccccc23)cc1 the results were aSyn 5UTR act 60.
For Cn1nc(-c2ccc(Cl)cc2)c2cc(C(=O)N3CCN(c4ccccc4)CC3)sc21 the results were aSyn 5UTR act -65*.
Screening COc1cc(NC(=O)c2ccc([N+](=O)[O-])o2)ccc1NC(=O)c1cccs1 returned aSyn 5UTR act -82*.
Screening CC(C)(C)NC(=O)CSc1ncnc2c1cnn2-c1ccccc1 returned aSyn 5UTR act -73*.
Screening COc1cc(/C=N/n2c(C)n[nH]c2=S)ccc1OCc1ccc(F)cc1 returned aSyn 5UTR act -114*.
For COc1ccc2c(c1)C(C)=CC(C)(C)N2S(=O)(=O)c1ccc(C)cc1 the results were aSyn 5UTR act -63*.
O=C(NC(=S)Nc1cccc([N+](=O)[O-])c1)c1ccco1 was read as aSyn 5UTR act -113*.
`Brc1ccc2oc(-c3ccn[nH]3)cc2c1` gave aSyn 5UTR act -175*.
For Cc1c([N+](=O)[O-])c(C(=O)Nc2ccc3c(c2)OCCO3)nn1C the results were aSyn 5UTR act -140*.
For OC(COc1ccc2ccccc2c1Cl)CN1CCOCC1 (stereo not drawn) the results were aSyn 5UTR act -150*.
Screening O=C(Nc1ccc(Cl)cc1)C1=Cc2ccccc2OC1 returned aSyn 5UTR act -150*.
For Oc1ccc(N=Nc2ccc(Br)cc2)c(O)c1 the results were aSyn 5UTR act -226*.
Screening Fc1ccc(-c2nnc(-c3ccc(F)cc3)o2)cc1 returned aSyn 5UTR act -185*.
For COc1ccc(/C=C2\OC(=O)c3c(OC)cccc32)cc1OC the results were aSyn 5UTR act -200*.
O=C(NCCc1ccccc1)c1ccccc1NC(=O)C1CCCCC1C(=O)O (stereo not drawn) was read as aSyn 5UTR act -146*.
`COc1ccc(-c2nnc(-c3ccc(N(C)C)cc3)o2)cc1` gave aSyn 5UTR act -148*.
Screening O=C(Nc1c(Cl)cccc1Cl)c1ccc(-c2ccccc2)cc1 returned aSyn 5UTR act -66*.
C/C(=N\NC(=O)c1ccco1)c1ccc(-c2ccccc2)cc1 was read as aSyn 5UTR act -126*.
Screening Cc1nc(-c2ccc(Cl)cc2)sc1C1(C)CC(c2cccc(F)c2)=NO1 (stereo not drawn) returned aSyn 5UTR act -67*.
`O=C(Nc1ccc(Cl)c(Cl)c1)c1ccc2c(c1)OCO2` gave aSyn 5UTR act -133*.
Screening COc1ccc(-c2nn(-c3ccccc3)cc2N)cc1 returned aSyn 5UTR act -167*.
`NC(=O)N=Nc1c2[nH]c3ccccc3nc-2c2ccccc12` gave aSyn 5UTR act active.
Screening Cc1cccnc1NC(=O)Nc1ccc(Cl)cc1 returned aSyn 5UTR act -84*.
`Clc1ccccc1/C=C/c1ccnc2ccccc12` gave aSyn 5UTR act -109*.
For Cc1ccc(OCc2cc(C(=O)N(C)CC3CCOCC3)no2)cc1C the results were aSyn 5UTR act -104*.
`COC(=O)c1ccc(NC(=O)CNc2ccccc2)cc1` gave aSyn 5UTR act -99*.
Screening COc1ccccc1-n1cc([C@@H]2C[C@H]3CN(c4ccccc4)C(=O)[C@]34CCCN24)cn1 returned aSyn 5UTR act -362*.
CCc1ccc(-c2cn(C3CCCCC3)c(=S)[nH]2)cc1 was read as aSyn 5UTR act -127*.
Cc1nccc(-c2ccc(-n3cnc4ccccc43)cc2)n1 was read as aSyn 5UTR act -96*.
